Data taken from PubChem BioAssay AID1851 (National Center for Advancing Translational Sciences (NCATS), 2009).
Hit rate of the full screen: of about 16,000 compounds, about 4,000 (25%) were called active. Inconclusive results (about 26%) are left out. A selection follows. Unmarked numbers belong to inactive results. Calls come from the whole dose curve; as a rule, active = well fitted curve in the direction sought with a large enough effect; inconclusive = small, poorly fitted or top-dose-only effect, or effect the other way; inactive = no such curve, though single readings can be large or run the other way.

Target: Cytochrome P450 2C9 (Homo sapiens) (UniProt P11712)
Assay: Cytochrome panel assay with activity outcomes
Settings: recombinant CYP, pro-luciferin dealkylation, luminescence, p450-cyp2c9; series mostly up to 57.1 µM; activity, negative = inhibition: at the top concentration
% is set by controls: 0 for no effect and ±100 for the full control effect.

Sequence of Cytochrome P450 2C9 (Homo sapiens) (P11712 whole entry, looked up): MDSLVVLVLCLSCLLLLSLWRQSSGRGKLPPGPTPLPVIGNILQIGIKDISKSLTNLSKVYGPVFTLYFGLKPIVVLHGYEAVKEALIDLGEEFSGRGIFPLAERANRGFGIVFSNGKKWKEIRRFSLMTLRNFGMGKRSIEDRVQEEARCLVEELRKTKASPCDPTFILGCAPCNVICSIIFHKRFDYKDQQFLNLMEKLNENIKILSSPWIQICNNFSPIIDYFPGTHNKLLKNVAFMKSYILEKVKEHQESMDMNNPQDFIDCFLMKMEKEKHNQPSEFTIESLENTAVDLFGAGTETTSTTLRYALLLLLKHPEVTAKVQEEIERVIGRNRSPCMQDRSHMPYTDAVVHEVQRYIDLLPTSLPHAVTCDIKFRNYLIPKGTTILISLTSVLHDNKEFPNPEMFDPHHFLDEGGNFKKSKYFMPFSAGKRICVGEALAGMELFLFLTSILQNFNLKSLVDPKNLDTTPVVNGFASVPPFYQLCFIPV

| Structure (SMILES) | activity, negative = inhibition | AC50 |
| --- | --- | --- |
| CCN(C(=O)Cn1c(=O)oc2ccccc21)c1cccc(C(F)(F)F)c1 | 11.8% | – |
| Cc1c(Cl)cnc(NC(=O)COC(=O)CCS(=O)(=O)c2ccccc2)c1Cl | -33.3% | – |
| COC(=O)C/C=C\[C@@H](C)[C@@H](/C=N\OC[C@@H](O)[C@H]1O[C@H]2OC(C)(C)O[C@H]2[C@@H]1O)OC | 8.96% [at 11.4 µM] | – |
| CN(C)Cc1ccccc1-c1nc(NCc2cccs2)c2ccccc2n1 | 5.46% [at 2.29 µM] | – |
| C[C@](N)(Cc1ccc(O)c(O)c1)C(=O)O | 15.5% | – |
| Cc1onc(-c2ccccc2Cl)c1C(=O)NCC(=O)O | -18% | – |
| O=[N+]([O-])c1ccc(CSc2ncnc3c2ncn3[C@@H]2O[C@@H](CO)[C@@H](O)[C@H]2O)cc1 | 5.51% | – |
| CCOC(=O)COc1c(OC)cc(Cl)cc1C1Nc2ccccc2C(=O)N1c1cccc(C)c1 (stereo not given) | – | 0.708 µM (active) |
| CCOc1ccc(CC(=O)Nc2sc(Cc3ccccc3)c(C)c2C(N)=O)cc1OCC | -18.4% | – |
| O=C(NCc1nc2ccccc2[nH]1)[C@H]1C[C@@H]1[C@H](NP(=O)(c1ccccc1)c1ccccc1)c1ccccc1 | – | 12.6 µM (active) |
| CN=C(N)/N=C(\N)Nc1cc2ccccc2c2ccccc12 | -14.6% [at 11.4 µM] | – |
| COC(=O)c1cc(/C=C/c2ccccc2)on1 | -25.8% | – |
| O=C(CSc1nnc(-c2ccc(Cl)cc2Cl)n1C1CCCCC1)NC1CCS(=O)(=O)C1 (stereo not given) | -10.5% | – |
| N#Cc1c(N2CCCCC2)nc(N)c2c(N)nc3c(c12)CC(c1ccccc1)O3 (stereo not given) | – | 4.47 µM (active) |
| CCOC(=O)N/N=C1/C[C@@H](O)[C@@H](O)[C@@H]2[C@@H]3C(=O)N(C(C)(C)C)C(=O)[C@H]3CC[C@@H]12 | 6.14% [at 11.4 µM] | – |
| O=c1c2ccccc2nc(-c2ccc(Br)cc2)n1Cc1ccccc1 | – | 2.51 µM (active) |
| O=C(c1cccc(F)c1)N1CCC2(CCN(Cc3ccccc3)CC2)CC1 | – | inactive |
| Cc1cccc(OCC(=O)NNC(=O)CSc2ncc(C#N)c(N)n2)c1 | -30.1% | – |
| COc1ccc(NC(=O)N2CCC3(CC2)CCN(S(C)(=O)=O)CC3)cc1 | – | 15.8 µM (active) |
| Cc1cc(C)c(-c2cc([C@H](C)O/N=C\[C@@H](C)[C@H](OCc3ccccc3)C(C)C)on2)c(C)c1 | -7.67% [at 11.4 µM] | – |
| CCOC(=O)/C(=C/Nc1ccccc1)[N+](=O)[O-] | -19.7% | – |
| Cc1ccc(/C(N)=N/OC(=O)Cc2cccs2)cc1 | – | 7.08 µM (active) |
| CCOc1ccccc1NC(=O)C(=O)NCC1CCCN1CC (stereo not given) | -1.86% | – |
| COc1ccccc1-c1nc(NCc2cccs2)c2ccccc2n1 | 7.82% [at 2.29 µM] | – |

| Structure (SMILES) | activity, negative = inhibition | AC50 |
| --- | --- | --- |
| CC(=O)[C@H]1CC[C@@H]2[C@H]3CC=C4C[C@@H](O)CC[C@]4(C)[C@H]3CC[C@]12C | 12% [at 25.6 µM] | – |
| Cc1ccccc1C(=O)N1CCN(c2ccc([N+](=O)[O-])c(NCc3ccco3)c2)CC1 | – | 2.24 µM (active) |
| CCOc1ccc(-n2c(=O)[nH]cc(C(=O)N3CCCc4ccccc43)c2=O)cc1 | – | 12.6 µM (active) |
| CN(C)c1ccc(-c2ccc3ncnc(NCc4ccccc4)c3c2)cc1 | -24.6% [at 2.29 µM] | – |
| FC(F)(F)c1ccccc1-c1ccc2ncnc(NC3CC3)c2c1 | -6.68% [at 2.29 µM] | – |
| Cc1cc(Cl)ccc1Oc1ncc(-c2ccc(Cl)cc2)cn1 | -15.3% | – |
| CC#CCCCC(=O)Nc1cc(OC)nc(OC)n1 | – | 11.2 µM (active) |
| CCOC(=O)C(C)(C)[C@H](O)C(C)C | -6.81% [at 11.4 µM] | – |
| O=[N+]([O-])/C=C\c1cc2ccccc2[nH]1 | 11.3% [at 11.4 µM] | – |
| Cc1ccc(-c2nn(-c3ccccc3)cc2/C=N/NS(=O)(=O)c2ccccc2)cc1 | – | 7.94 µM (active) |
| COc1c(Cl)cc(Cl)cc1CNCCNCC(C)O (stereo not given) | 15.2% | – |
| CCOC(=O)N1CCN(C(=O)C(CC)n2nc(C)c3sc4ccccc4c3c2=O)CC1 (stereo not given) | – | 3.16 µM (active) |
| O=C(O)CCc1nc(-c2ccccc2-n2cccc2)no1 | -3.02% [at 11.4 µM] | – |
| Cc1ccc(Nc2nc(Cl)nc(N(C)C#N)n2)cc1 | – | 15.8 µM (active) |
| CO[C@@H]1/C=C\CC(=O)N[C@@H](C)C(=O)OC[C@@H](OC)[C@H](C)CCCC(=O)OC[C@H]1C | -25.9% [at 11.4 µM] | – |
| CC1=NN(c2ccccc2)C(=O)C1C(=O)c1ccc(Cl)cc1 (stereo not given) | – | 0.562 µM (active) |
| O=C(N/N=C\c1cn(-c2ccccc2)nc1-c1ccccc1)c1ccc2c(c1)OCO2 | – | 3.98 µM (active) |
| COc1ccc(O[C@H]2C=C[C@@H](c3ccccc3)O[C@@H]2CON=C(C)C)cc1 | 11.9% [at 11.4 µM] | – |
| Cn1ncc2c(Nc3cccc(C(=O)O)c3)ncnc21 | -1.59% | – |
| Cn1cnc2c(NC3CCCC3)ncnc21 | 1.38% | – |
| NC(N)=NC(N)=Nc1c(F)c(F)c(F)c(F)c1F | 0.138% [at 11.4 µM] | – |
| O=C(c1cc(C(F)(F)F)cc(C(F)(F)F)c1)N1CCC[C@@]2(CCN(c3ccccc3)C2)C1 | 24% | – |
| C=CCN(CC=C)C(=S)Nc1ccccc1 | -11.8% | – |
| COc1cccc2c1[C@@H]1CN(CCCCn3c(=O)[nH]c4c(sc5ncc(-c6ccccc6)nc54)c3=O)C[C@H]1CO2 | -12% | – |

| Structure (SMILES) | activity, negative = inhibition | AC50 |
| --- | --- | --- |
| CCc1cc2c(nc1CC)CCN(CC/C(C)=N/O[C@@H](C)c1cc(-c3c(C)cc(C)cc3C)no1)C2 | 8.77% [at 11.4 µM] | – |
| COc1ccc(N2C(=O)NC3CC2(C)Oc2ccccc23)cc1OC (stereo not given) | 22.9% | – |
| CC#C[C@@]1(O)CC[C@H]2[C@@H]3CCC4=CC(=O)CCC4=C3[C@H](c3ccc(N(C)C)cc3)C[C@]21C | – | 3.98 µM (active) |
| N#Cc1c2n(c3c(=S)nc[nH]c13)CCCCC2 | – | 17.8 µM (active) |
| CN(C)c1ccccc1CN1CCCN(Cc2ccccc2N(C)C)C1c1ccncc1 | -12% [at 11.4 µM] | – |
| Cc1ccccc1C(=O)N/N=C/c1ccncc1 | – | 12.6 µM (active) |
| COc1ccc(C2C(=O)N(C3CCCCCC3)CC(=O)N2Cc2ccccc2)cc1OC (stereo not given) | – | 12.6 µM (active) |
| O=C(CSCC(=O)OCn1nnc2ccccc2c1=O)Nc1ccc(Cl)cc1 | – | 12.6 µM (active) |
| CC(=O)c1cnc2cc(C)nn2c1C | -25.7% | – |
| COc1ccc(Cl)cc1N=Nc1ncc[nH]1 | 19.7% | – |
| Cc1cccc(NC(=O)Cn2c(=O)oc3ccccc32)c1 | -13.7% | – |
| O=C(Nc1ccccc1)N1CC[C@@]2(CCCN(C(=O)c3cnccn3)C2)C1 | – | inactive |
| CCOC(=O)c1sc2c(c1C)c(=O)c(C(=O)OCC)cn2CC | -27.7% | – |
| COc1ccc(OCCn2c(C)c(/C=N/n3cnnc3)c3ccccc32)cc1 | – | 0.316 µM (active) |
| CC(=O)c1cc(CC=C(C)C)c(O)cc1O | – | 2.51 µM (active) |
| COCCCNC(=O)C1CC(=O)N(CCc2ccc(OC)c(OC)c2)C1 (stereo not given) | -2.84% | – |
| CC(=O)c1c(N2CCC(C(N)=O)CC2)nc(=S)n(-c2ccccc2)c1C | -23.7% | – |
| O=C(c1ccccc1)c1ccc(OCC(O)CN2CCN(Cc3ccccc3)CC2)cc1 (stereo not given) | – | 12.6 µM (active) |
| CN1CCN(c2nc(-c3cccnc3)nc3ccccc23)CC1 | 16.9% [at 2.29 µM] | – |
| CC(C)CN(CC(C)C)C1=N/C(=C\c2ccco2)C(=O)N1c1ccccc1 | – | 3.98 µM (active) |
| OC[C@@H]1O[C@@H](O)[C@H](N=Cc2ccc3c(c2)OCO3)[C@@H](O)[C@@H]1O | 12.1% [at 11.4 µM] | – |
| CCOc1ccc(N2C(=O)/C(=C/c3cccs3)N(CC(=O)OC)C2=S)cc1 | 29.2% | – |
| Cc1ccc(/C=N/n2c(COc3ccccc3)n[nH]c2=S)s1 | – | 4.47 µM (active) |
| NCCSc1nc2ccccc2s1 | – | 1.58 µM (active) |

| Structure (SMILES) | activity, negative = inhibition | AC50 |
| --- | --- | --- |
| C/C(=C(/CCO)SSC[C@@H]1CCCO1)N(C=O)Cc1cnc(C)nc1N | 15.4% [at 25.6 µM] | – |
| CC(C)CN1CC[C@@]2(CCCN(C(=O)c3cnccn3)C2)C1 | -8.06% | – |
| c1cncc(-c2cc(-n3ccnc3)ncn2)c1 | 12.2% [at 2.29 µM] | – |
| CC1CCCN(C(=O)c2sc3cc([N+](=O)[O-])ccc3c2Cl)C1 (stereo not given) | -13.6% | – |
| Cc1[nH]n2c(=O)c3c(nc2c1-c1cccc2ccccc12)CCC3 | – | 5.62 µM (active) |
| COc1cc(CNCCc2ccccc2)ccc1OCC(=O)NC(C)(C)C | -0.348% | – |
| O=c1cnc2cnc(Oc3ccccc3)nc2n1C1CC1 | -22.3% | – |
| CCCCNC(=O)NC1C(NC(=O)NCCCC)N(C)C(=O)N1C (stereo not given) | -17% | – |
| COc1ccc(C(=O)Oc2cc(/C=N/NS(=O)(=O)c3ccc(C)cc3)ccc2OC)cc1 | – | 2.24 µM (active) |
| COc1cccc2c(=O)c(C(=O)NCc3cccs3)c[nH]c12 | – | 6.31 µM (active) |
| Cc1ccc(CNC(=O)Cc2csc(Nc3nc(=S)[nH]c4ccccc34)n2)cc1 | – | 0.891 µM (active) |
| CC(=O)OC1CCC(OC(C)=O)c2c1n([O-])c(C)c(C)[n+]2=O (stereo not given) | -6.01% | – |
| CC1(C)Cc2ccccc2C(NNC(=O)c2ccncc2)=N1 | -14.2% | – |
| CN1CCN(c2ccnc(-c3ccc(N(C)C)cc3)n2)CC1 | 4.88% [at 2.29 µM] | – |
| O=C(COc1ccccc1)Nc1cc(C(F)(F)F)ccc1N1CCCC1 | – | 14.1 µM (active) |
| Cc1ccccc1-c1nc(N(C)Cc2ccco2)c2ccccc2n1 | -11% [at 2.29 µM] | – |
| Cc1ccc(CNC(=O)COC(=O)c2cnccn2)cc1 | 4.39% | – |
| Cc1ccc(NC(=O)c2cc(Cl)nc3ccccc23)cc1 | 6.1% | – |
| COc1cccc(C(=O)N(C)c2nnc(-c3ccncc3)s2)c1 | – | 2 µM (active) |
| Cn1nc(-c2ccc(N3CCOCC3)c(NS(=O)(=O)c3ccc(Cl)cc3)c2)c2ccccc2c1=O | – | 1 µM (active) |
| CCO[P@]1(=O)OC[C@@H]2O[C@H](n3cnc4c(N)ncnc43)[C@H](O)[C@@H]2O1 | -1.07% [at 11.4 µM] | – |
| CC(=O)OC[C@@H]1O[C@@H](O/N=C2/C[C@@H](O)[C@@H](O)[C@@H]3[C@@H]4C(=O)N([C@@H](C)c5ccccc5)C(=O)[C@H]4CC[C@@H]23)[C@H](OC(C)=O)[C@H](OC(C)=O)[C@@H]1OC(C)=O | 16.3% [at 11.4 µM] | – |
| CCS(=O)(=O)N1CCC(C(=O)NCC2CCCO2)CC1 (stereo not given) | 35.7% | – |
